The values below come from ChEMBL document CHEMBL1961873, “Compounds: GSK PKIS; Assays: Nanosyn kinase panel” (2012).

Where “and” joins values, the source holds several entries; their conditions need not be identical. Equal values may be shown once.

Chain of Proto-oncogene tyrosine-protein kinase receptor Ret (Homo sapiens), P07949 [Y791F] (P07949 whole entry Y791F): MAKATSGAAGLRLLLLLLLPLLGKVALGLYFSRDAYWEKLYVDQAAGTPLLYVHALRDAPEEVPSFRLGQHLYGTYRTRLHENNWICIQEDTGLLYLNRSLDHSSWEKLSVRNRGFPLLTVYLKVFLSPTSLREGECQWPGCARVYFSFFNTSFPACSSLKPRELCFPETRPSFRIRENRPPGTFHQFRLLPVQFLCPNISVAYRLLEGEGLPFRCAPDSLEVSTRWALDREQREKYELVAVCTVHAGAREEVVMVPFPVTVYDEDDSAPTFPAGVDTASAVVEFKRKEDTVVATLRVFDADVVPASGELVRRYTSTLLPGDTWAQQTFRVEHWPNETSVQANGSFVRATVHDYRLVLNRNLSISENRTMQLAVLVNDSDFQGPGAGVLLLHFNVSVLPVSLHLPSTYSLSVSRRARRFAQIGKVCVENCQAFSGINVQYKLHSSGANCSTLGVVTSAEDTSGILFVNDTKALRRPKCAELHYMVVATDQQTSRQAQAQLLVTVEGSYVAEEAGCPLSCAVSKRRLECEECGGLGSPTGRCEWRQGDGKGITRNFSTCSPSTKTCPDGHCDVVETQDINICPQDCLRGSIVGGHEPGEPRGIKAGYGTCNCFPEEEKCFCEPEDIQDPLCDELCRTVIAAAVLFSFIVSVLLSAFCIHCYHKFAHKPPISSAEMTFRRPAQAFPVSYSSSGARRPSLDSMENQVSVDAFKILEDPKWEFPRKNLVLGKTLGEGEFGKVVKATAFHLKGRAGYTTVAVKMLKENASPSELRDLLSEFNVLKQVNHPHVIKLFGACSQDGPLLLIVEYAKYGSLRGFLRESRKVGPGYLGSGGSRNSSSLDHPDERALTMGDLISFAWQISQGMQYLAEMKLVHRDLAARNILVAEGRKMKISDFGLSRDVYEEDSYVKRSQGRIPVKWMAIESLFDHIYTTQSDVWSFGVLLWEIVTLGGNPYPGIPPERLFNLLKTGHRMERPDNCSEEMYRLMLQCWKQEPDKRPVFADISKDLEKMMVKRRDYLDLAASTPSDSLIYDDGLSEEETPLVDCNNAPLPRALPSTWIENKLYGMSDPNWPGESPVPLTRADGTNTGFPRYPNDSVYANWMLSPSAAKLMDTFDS

For one test, the system named is Proto-oncogene tyrosine-protein kinase receptor Ret (Homo sapiens), P07949 [V804L]. The note with it: at 1 µM.
Chain of Proto-oncogene tyrosine-protein kinase receptor Ret (Homo sapiens), P07949 [V804L] (P07949 whole entry V804L): as the sequence (P07949 whole entry Y791F) above, with F791Y, V804L counted along it
On to `Cc1nnc(-c2cccc(-c3ccc(C(=O)NCC4CC4)cc3)c2)o1`, for which the inhibition came to 16.7%. Turning to `CS(=O)(=O)Nc1ccc(-c2cc(-c3ccccc3)cc(C(N)=O)c2N)cc1`, the inhibition was 2.99%. Take `CN1CCC(n2cnc(-c3ccc(F)cc3)c2-c2ccnc(NCCO)n2)CC1`: the inhibition is 10.8%. Consider `COC(=O)Nc1nc2ccc(Oc3ccc(NC(=O)Nc4cc(C(F)(F)F)ccc4F)cc3)cc2s1`, for which the inhibition was 84.6%.

Turning to `COc1ccc(Nc2ncc(-c3ccccc3)o2)cc1OC`, the inhibition worked out at 17.1%. In turn, `OCCCNc1nccc(-c2c(-c3ccc(F)cc3)nn3cc(C(F)(F)F)ccc23)n1` gave an inhibition of 3.05%. As to `Fc1cccc(COc2ccc(Nc3ncncc3C#Cc3ccccc3)cc2Cl)c1`, the inhibition amounted to 11.9%.

`CS(=O)(=O)CCNCc1ccc(-c2ccc3ncnc(Nc4ccc(OCc5cccc(C(F)(F)F)c5)cc4)c3c2)o1` gave an inhibition of 7.73%. `CS(=O)(=O)CCNCc1ccoc1-c1ccc2ncnc(Nc3ccc(OCc4ccccc4)cc3)c2c1`: the inhibition came to 9.53%. Still for that read-out and setting: to `N#Cc1cccc(Nc2ncc(-c3ccccc3)o2)c1` belongs 14.4%; to `N#Cc1ccc2c(-c3ccnc(NC4CC4)n3)c(-c3ccc(F)cc3)nn2c1`, 2.65%; to `Cc1ccc(-c2cc3c(NC(=O)C4CC4)ncnc3o2)cc1`, 13.6%.

As to `NS(=O)(=O)c1cccc(N/C=C2\C(=O)Nc3ccccc32)c1`, the inhibition was determined as 48.6%. As for `O=C(O[C@H]1CN[C@H](C#Cc2cc3ncnc(Nc4ccc5c(cnn5Cc5ccccc5)c4)c3s2)C1)N1CCOCC1`, the inhibition was 4.7%. Take `Cc1cc(O)cc(C)c1/C=C/c1cncc(C(N)=O)c1`: the inhibition is 4.4%. Compound `CS(=O)(=O)CCNCc1ccc(-c2ccc3ncnc(Nc4ccc(OCc5ccccc5)cc4)c3c2)o1` returned an inhibition of 11.9%.

Another test has as its system Proto-oncogene tyrosine-protein kinase receptor Ret (Homo sapiens), P07949 [Y791F]. Particulars: at 0.1 µM.
`Cc1cc(O)cc(C)c1/C=C/c1cncc(C(=O)OC(C)(C)C)c1` returned an inhibition of 4.05%. Turning to `CS(=O)(=O)Nc1ccc(-c2ccc3c(NC(=O)C4CC4)n[nH]c3c2)cc1`, the inhibition came to 6.88%. Compound `COc1cc2c(cc1Nc1nc(Nc3cccc(F)c3C(N)=O)c3cc[nH]c3n1)N(C(=O)CN1CCN(C(C)C)CC1)CC2` gave an inhibition of 1.11%. Take `COC(=O)Nc1nc2cc(Oc3ccc(NC(=O)Nc4ccccc4)cc3)ccc2[nH]1`: the inhibition is 15.3%. Consider `COc1ccccc1-c1cc(/C=C2\C(=O)Nc3ncc(Br)cc32)cc(Br)c1O`, for which the inhibition came to 12.6%. For the compound `O=C(Nc1n[nH]c2nnc(-c3cccnc3)cc12)C1CC1`, the inhibition came out at 1.5%.

`CCOc1ccc2c(-c3ccnc(Nc4cc(OC)cc(C(F)(F)F)c4)n3)cnn2n1`: the inhibition turned out to be 2.94%. Compound `O=C(O[C@H]1CN[C@H](C#Cc2cc3ncnc(Nc4ccc(OCc5cccc(F)c5)c(Cl)c4)c3s2)C1)N1CCOCC1` returned an inhibition of 4.36%. In turn, `CC1=C(C(=O)Nc2ccc3[nH]ncc3c2)C(c2ccc(F)cc2)N=C(c2ccc(C(F)(F)F)nc2)N1` (configuration not stated) came in with an inhibition of 9.49%. For the compound `Nc1nccc(-c2c(-c3ccc(F)cc3)ncn2C2CCNCC2)n1`, the inhibition is 0.26% and 3.84%.

Regarding `COc1c(C(N)=O)cc(-c2ccc(Cl)cc2)cc1-c1ccc(S(N)(=O)=O)cc1`, the inhibition was 6.18%. As for `CCS(=O)(=O)c1ccc(OC)c(Nc2ncc(-c3cccc(F)c3)o2)c1`, the inhibition was determined as 15.9%. For `Cc1c2ccc(N(C)c3ccnc(Nc4cccc(S(N)(=O)=O)c4)n3)cc2nn1C`, the inhibition was determined as 60.6%. For the compound `CN(C)CCNC(=O)Nc1ccc(N(C)c2ccnc(Nc3ccc(CS(C)(=O)=O)cc3)n2)cc1`, the inhibition is 9.9%. On the same count and under the same terms, to `COc1ccc2ncn(-c3cc(O[C@H](C)c4ccccc4C(F)(F)F)c(C(N)=O)s3)c2c1` belongs 2.46%. As to `Cc1nnc(-c2cccc(-c3ccc(C(=O)NCC4CC4)cc3)c2)o1`, the inhibition was 5%.

For `CS(=O)(=O)Nc1ccc(-c2cc(-c3ccccc3)cc(C(N)=O)c2N)cc1`, the inhibition came to 4%.

`CN1CCC(n2cnc(-c3ccc(F)cc3)c2-c2ccnc(NCCO)n2)CC1` showed an inhibition of 5.21%.

As to `COC(=O)Nc1nc2ccc(Oc3ccc(NC(=O)Nc4cc(C(F)(F)F)ccc4F)cc3)cc2s1`, the inhibition is 78.9%. In turn, `COc1ccc(Nc2ncc(-c3ccccc3)o2)cc1OC` registered an inhibition of 6.85%. Take `OCCCNc1nccc(-c2c(-c3ccc(F)cc3)nn3cc(C(F)(F)F)ccc23)n1`: the inhibition was determined as 6.39%. `Fc1cccc(COc2ccc(Nc3ncncc3C#Cc3ccccc3)cc2Cl)c1` showed an inhibition of 5.33%.

With `CS(=O)(=O)CCNCc1ccc(-c2ccc3ncnc(Nc4ccc(OCc5cccc(C(F)(F)F)c5)cc4)c3c2)o1`, the inhibition is 5.55%.

The compound `CS(=O)(=O)CCNCc1ccoc1-c1ccc2ncnc(Nc3ccc(OCc4ccccc4)cc3)c2c1` displayed an inhibition of 4.19%. As for `N#Cc1cccc(Nc2ncc(-c3ccccc3)o2)c1`, the inhibition came out at 0.39%. Turning to `N#Cc1ccc2c(-c3ccnc(NC4CC4)n3)c(-c3ccc(F)cc3)nn2c1`, the inhibition stood at 4.65%. The same measure, in the same setting: in the case of `Cc1ccc(-c2cc3c(NC(=O)C4CC4)ncnc3o2)cc1` it was 8.23%; in that of `NS(=O)(=O)c1cccc(N/C=C2\C(=O)Nc3ccccc32)c1`, 10.1%. The compound `O=C(O[C@H]1CN[C@H](C#Cc2cc3ncnc(Nc4ccc5c(cnn5Cc5ccccc5)c4)c3s2)C1)N1CCOCC1` came in with an inhibition of 2.45%. The compound `Cc1cc(O)cc(C)c1/C=C/c1cncc(C(N)=O)c1` yielded an inhibition of 3.94%. Regarding `CS(=O)(=O)CCNCc1ccc(-c2ccc3ncnc(Nc4ccc(OCc5ccccc5)cc4)c3c2)o1`, the inhibition was 3.34%.
